Experimental data from PubChem BioAssay AID1159580 (chemical genetic matrix, 2015).
Where “and” joins values, the source holds several entries; their conditions need not be identical. Equal values may be shown once. The campaign covered roughly 5,500 compounds. About 2,000 (36%) were called active. Not shown: some 18% with an inconclusive outcome. Rule as the data show it: active = normalized growth mostly below about 0.91 (no sharp cut-off); inconclusive = no clear call, values can overlap the other calls; inactive = mostly above about 0.92. The list shows a part of the results.

Assay: chemical genetic growth profiling, strain panel (AID 1159580);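 also: tested at 20 µM; growth read once vehicle control cultures reached saturation at 30 °C; 1 = growth at the plate median or of vehicle wells; lower values mean less growth of the strain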
Conditions: S. cerevisiae deletion strains, growth OD

Measured: normalized growth

CC(C)CC(N(C)C)C1(c2ccc(Cl)cc2)CCC1 (stereo unspecified)
inactive: locus YAL013W, strain DEP1, active compounds read low 1 | locus YAL021C, strain ccr4, active compounds read low 0.987 | locus YAL026C, strain drs2, active compounds read low 1.01 | locus YAL030W, strain snc1, active compounds read low 1.01 | locus YBL061C, strain skt5, active compounds read low 1 | locus YBR009C, strain hhf1, active compounds read low 1 | locus YBR021W, strain FUR4, active compounds read low 0.952 | locus YBR023C, strain chs3, active compounds read low 1.01 | locus YBR171W, strain sec66, active compounds read low 1.01 | locus YBR229C, strain ROT2, active compounds read low 0.999 | locus YBR231C, strain swc5, active compounds read low 1.02 | locus YBR279W, strain paf1, active compounds read low 1.01 | locus YCL011C, strain gbp2, active compounds read low 0.999 | locus YCL016C, strain dcc1, active compounds read low 0.994 | locus YCL029C, strain bik1, active compounds read low 1.02 | locus YCL069W, strain vba3, active compounds read low 1 | locus YCR088W, strain abp1, active compounds read low 1.02 | locus YDL005C, strain med2, active compounds read low 1.01 | locus YDL035C, strain GPR1, active compounds read low 1.02 | locus YDL040C, strain nat1, active compounds read low 0.999 | locus YDL074C, strain BRE1, active compounds read low 1 | locus YDL101C, strain DUN1, active compounds read low 1 | locus YDL134C, strain PPH21, active compounds read low 1.01 | locus YDL185W, strain tfp1, active compounds read low 1.01 | locus YDL192W, strain arf1, active compounds read low 1.02 | locus YDR001C, strain nth1, active compounds read low 0.994 | locus YDR069C, strain doa4, active compounds read low 1.03 | locus YDR101C, strain arx1, active compounds read low 1.01 | locus YDR137W, strain rgp1, active compounds read low 1.12 | locus YDR150W, strain NUM1, active compounds read low 1.01 | locus YDR159W, strain sac3, active compounds read low 0.994 | locus YDR162C, strain NBP2, active compounds read low 0.99 | locus YDR195W, strain ref2 1.04 | locus YDR297W, strain sur2, active compounds read low 1.01 | locus YDR318W, strain mcm21, active compounds read low 1.02 | locus YDR334W, strain swr1, active compounds read low 1.01 | locus YDR335W, strain msn5, active compounds read low 1 | locus YDR388W, active compounds read low 1.02 | locus YDR392W, strain spt3, active compounds read low 0.976 | locus YDR502C, strain sam2, active compounds read low 1.01 | locus YEL003W, strain gim4, active compounds read low 1 | locus YEL037C, strain rad23, active compounds read low 1.01 | locus YEL061C, strain CIN8 (second series), active compounds read low 1 | locus YEL061C, strain CIN8, active compounds read low 0.993 | locus YER015W, strain faa2, active compounds read low 0.982 | locus YER016W, strain bim1, active compounds read low 1 | locus YER110C, active compounds read low 1.01 | locus YER111C, strain swi4, active compounds read low 1.01 | locus YER155C, strain BEM2 (second series), active compounds read low 1.03 | locus YER155C, strain BEM2, active compounds read low 0.969 | locus YER167W, strain BCK2, active compounds read low 0.983 | locus YFR010W, strain ubp6, active compounds read low 1.02 | locus YGL078C, strain dbp3, active compounds read low 1 | locus YGL086W, strain mad1, active compounds read low 1.01 | locus YGL167C, strain pmr1, active compounds read low 0.997 | locus YGL173C, strain kem1, active compounds read low 1 | locus YGL227W, strain vid30, active compounds read low 1.01 | locus YGL240W, strain doc1, active compounds read low 1.03 | locus YGL248W, strain PDE1, active compounds read low 0.999 | locus YGL253W, strain hxk2, active compounds read low 1 | locus YGR078C, strain PAC10, active compounds read low 1.01 | locus YGR135W, strain pre9, active compounds read low 1.02 | locus YGR229C, strain SMI1, active compounds read low 0.986 | locus YGR252W, strain gcn5, active compounds read low 1.03 | locus YHR013C, strain ard1, active compounds read low 1.02 | locus YHR027C, strain rpn1, active compounds read low 1 | locus YHR030C, strain SLT2, active compounds read low 1.01 and 1.02 | locus YHR079C, strain IRE1 (second series), active compounds read low 1.01 | locus YHR079C, strain IRE1, active compounds read low 1.01 | locus YHR094C, strain hxt1, active compounds read low 1.01 | locus YHR129C, strain ARP1, active compounds read low 1 | locus YHR142W, strain chs7, active compounds read low 1 | locus YHR200W, strain rpn10, active compounds read low 1.02 | locus YIL066C, strain RNR3, active compounds read low 0.997 | locus YIL073C, strain SPO22, active compounds read low 1.02 | locus YIL125W, strain kgd1, active compounds read low 1 | locus YIR030C, strain dcg1, active compounds read low 1.01 | locus YJL092W, strain hpr5, active compounds read low 1 | locus YJL095W, strain BCK1 (second series), active compounds read low 1 | locus YJL095W, strain BCK1, active compounds read low 1.01 and 0.998 | locus YJL115W, strain asf1, active compounds read low 1.02 | locus YJL129C, strain trk1, active compounds read low 1.03 | locus YJL134W, strain LCB3, active compounds read low 1 | locus YJL154C, strain vps35, active compounds read low 1.01 | locus YJL164C, strain tpk1, active compounds read low 0.995 | locus YJL166W, strain qcr8, active compounds read low 1.02 | locus YJL168C, strain set2, active compounds read low 1.01 | locus YJL187C, strain SWE1 (second series), active compounds read low 1.01 | locus YJL187C, strain SWE1, active compounds read low 1.01 | locus YJR043C, strain POL32, active compounds read low 0.999 | locus YJR066W, strain TOR1, active compounds read low 0.961
